Measured values from PubChem BioAssay AID1159580 (chemical genetic matrix, 2015).
Several values for one entry are separate records, joined by “and”; a condition that tells them apart may be missing. Identical values can stand only once. The whole screen tested about 5,500 compounds, of which about 2,000 (36%) were called active. Inconclusive results (about 18%) are left out. No stated cut-off is given here; in the data, active means normalized growth mostly below about 0.91 (no sharp cut-off); inconclusive means no clear call, values can overlap the other calls; inactive means mostly above about 0.92. This is one part of the list.

Assay: chemical genetic growth profiling, strain panel (AID 1159580);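 further: tested at 20 µM; growth read once vehicle control cultures reached saturation at 30 °C; 1 = growth at the plate median or of vehicle wells; lower values mean less growth of the strain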
Details: S. cerevisiae deletion strains, growth OD

Measured: normalized growth

O=c1[nH]c2ccccc2n1C1CCN(CCCC(c2ccc(F)cc2)c2ccc(F)cc2)CC1
active: locus YAL021C, strain ccr4, active compounds read low 0.839 | locus YBR009C, strain hhf1, active compounds read low 0.875 | locus YDR069C, strain doa4, active compounds read low 0.854 | locus YDR137W, strain rgp1, active compounds read low 1.26 [resistant] | locus YDR388W, active compounds read low 0.838 | locus YDR392W, strain spt3, active compounds read low 0.646 | locus YER155C, strain BEM2 (second series), active compounds read low 0.707 | locus YFR010W, strain ubp6, active compounds read low 0.878 | locus YIL073C, strain SPO22, active compounds read low 1.72 [resistant]
inactive: locus YAL013W, strain DEP1, active compounds read low 1.01 and 0.995 | locus YAL026C, strain drs2, active compounds read low 0.948 | locus YAL030W, strain snc1, active compounds read low 0.963 | locus YAL040C, strain CLN3, active compounds read low 1.03 | locus YBL061C, strain skt5, active compounds read low 0.967 | locus YBR021W, strain FUR4, active compounds read low 0.969 | locus YBR023C, strain chs3, active compounds read low 0.918 | locus YBR171W, strain sec66, active compounds read low 1.03 | locus YBR229C, strain ROT2, active compounds read low 0.948 | locus YBR231C, strain swc5, active compounds read low 0.92 | locus YBR279W, strain paf1, active compounds read low 0.953 | locus YCL011C, strain gbp2, active compounds read low 0.93 | locus YCL016C, strain dcc1, active compounds read low 0.95 | locus YCL029C, strain bik1, active compounds read low 0.986 | locus YCL061C, strain MRC1 (second series), active compounds read low 1.01 | locus YCL061C, strain MRC1, active compounds read low 0.95 | locus YCL069W, strain vba3, active compounds read low 1 | locus YCR088W, strain abp1, active compounds read low 1 | locus YDL005C, strain med2, active compounds read low 1.01 | locus YDL035C, strain GPR1, active compounds read low 0.968 | locus YDL040C, strain nat1, active compounds read low 1.01 | locus YDL074C, strain BRE1, active compounds read low 0.904 | locus YDL101C, strain DUN1, active compounds read low 0.978 | locus YDL134C, strain PPH21, active compounds read low 0.972 | locus YDL185W, strain tfp1, active compounds read low 0.997 | locus YDL192W, strain arf1, active compounds read low 1 | locus YDR001C, strain nth1, active compounds read low 1.02 | locus YDR101C, strain arx1, active compounds read low 1 | locus YDR150W, strain NUM1, active compounds read low 0.973 | locus YDR159W, strain sac3, active compounds read low 0.92 | locus YDR162C, strain NBP2, active compounds read low 0.975 | locus YDR195W, strain ref2 1.05 | locus YDR297W, strain sur2, active compounds read low 0.959 | locus YDR318W, strain mcm21, active compounds read low 0.975 | locus YDR334W, strain swr1, active compounds read low 1.01 | locus YDR335W, strain msn5, active compounds read low 0.959 | locus YDR363W, strain ESC2, active compounds read low 0.989 | locus YDR502C, strain sam2, active compounds read low 0.986 | locus YEL003W, strain gim4, active compounds read low 0.944 | locus YEL037C, strain rad23, active compounds read low 0.936 | locus YEL061C, strain CIN8 (second series), active compounds read low 1.01 | locus YEL061C, strain CIN8, active compounds read low 0.989 | locus YER015W, strain faa2, active compounds read low 0.953 | locus YER016W, strain bim1, active compounds read low 0.961 | locus YER110C, active compounds read low 0.993 | locus YER111C, strain swi4, active compounds read low 1.02 | locus YER155C, strain BEM2, active compounds read low 1.02 | locus YER167W, strain BCK2, active compounds read low 0.99 | locus YGL078C, strain dbp3, active compounds read low 0.994 | locus YGL086W, strain mad1, active compounds read low 0.986 | locus YGL167C, strain pmr1, active compounds read low 1.01 | locus YGL173C, strain kem1, active compounds read low 0.936 | locus YGL227W, strain vid30, active compounds read low 1.03 | locus YGL240W, strain doc1, active compounds read low 0.916 | locus YGL248W, strain PDE1, active compounds read low 0.979 | locus YGL253W, strain hxk2, active compounds read low 0.938 | locus YGR078C, strain PAC10, active compounds read low 0.967 | locus YGR135W, strain pre9, active compounds read low 0.926 | locus YGR229C, strain SMI1, active compounds read low 0.949 | locus YGR252W, strain gcn5, active compounds read low 0.782 | locus YHR013C, strain ard1, active compounds read low 1.02 | locus YHR027C, strain rpn1, active compounds read low 0.927 | locus YHR030C, strain SLT2, active compounds read low 0.995 and 0.973 | locus YHR079C, strain IRE1 (second series), active compounds read low 0.994 | locus YHR079C, strain IRE1, active compounds read low 0.942 | locus YHR094C, strain hxt1, active compounds read low 0.995 | locus YHR129C, strain ARP1, active compounds read low 0.987 | locus YHR142W, strain chs7, active compounds read low 0.915 | locus YHR200W, strain rpn10, active compounds read low 0.988 | locus YIL066C, strain RNR3, active compounds read low 0.968 | locus YIL125W, strain kgd1, active compounds read low 0.995 | locus YIR030C, strain dcg1, active compounds read low 1 | locus YJL092W, strain hpr5, active compounds read low 0.936 | locus YJL095W, strain BCK1 (second series), active compounds read low 0.973 | locus YJL095W, strain BCK1, active compounds read low 1.01 and 0.96 | locus YJL115W, strain asf1, active compounds read low 1.02 | locus YJL129C, strain trk1, active compounds read low 0.885 | locus YJL134W, strain LCB3, active compounds read low 0.993 | locus YJL154C, strain vps35, active compounds read low 1.01 | locus YJL164C, strain tpk1, active compounds read low 0.937 | locus YJL166W, strain qcr8, active compounds read low 0.947 | locus YJL168C, strain set2, active compounds read low 0.997 | locus YJL187C, strain SWE1 (second series), active compounds read low 0.97 | locus YJR043C, strain POL32, active compounds read low 0.996 | locus YJR066W, strain TOR1, active compounds read low 0.93
